According to PubChem BioAssay (NCI):
This is part of a sample that, as a whole, favours compounds with a hit. Of some 83,000 tested, about 20% had one in any assay.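 Negative percent growth values reflect cell death: -40 means 40% of the cells present at the start died, and -100 means all died.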 A number with no mark means an inactive call. Activity calls are given as the source filed them. Rule for the calls: active = growth percent below 10; inactive = the rest.

Assays:
Assay in all cases: NCI-60 one-dose screen, 48 h (100 = growth as untreated, 0 = no growth, -100 = all killed)
NCI-H23 lung = details: 10 µM unless noted
DU-145 prostate = details: 10 µM unless noted
MDA-MB-231 breast = details: 10 µM unless noted
SF-268 CNS = details: 10 µM unless noted
SF-539 CNS = details: 10 µM unless noted
M14 melanoma = details: 10 µM unless noted
HCT-15 colon = details: 10 µM
HT29 colon = details: 10 µM unless noted
SNB-75 CNS = details: 10 µM unless noted
PC-3 prostate = details: 10 µM unless noted
UACC-62 melanoma = details: 10 µM unless noted
SK-MEL-28 melanoma = details: 10 µM unless noted
SN12C renal = details: 10 µM unless noted
ACHN renal = details: 10 µM unless noted
OVCAR-8 ovarian = details: 10 µM unless noted
OVCAR-5 ovarian = details: 10 µM unless noted
NCI/ADR-RES ovarian = details: 10 µM unless noted
MDA-MB-435 melanoma = details: 10 µM unless noted
HCT-116 colon = details: 10 µM unless noted
KM12 colon = details: 10 µM unless noted

| SMILES | growth (NCI-H23 lung) [%] | growth (DU-145 prostate) [%] | growth (MDA-MB-231 breast) [%] | growth (SF-268 CNS) [%] | growth (SF-539 CNS) | growth (M14 melanoma) | growth (HCT-15 colon) [%] | growth (HT29 colon) | growth (SNB-75 CNS) | growth (PC-3 prostate) [%] | growth (UACC-62 melanoma) [%] | growth (SK-MEL-28 melanoma) [%] | growth (SN12C renal) [%] | growth (ACHN renal) [%] | growth (OVCAR-8 ovarian) [%] | growth (OVCAR-5 ovarian) [%] | growth (NCI/ADR-RES ovarian) | growth (MDA-MB-435 melanoma) | growth (HCT-116 colon) [%] | growth (KM12 colon) [%] |
| --- | --- | --- | --- | --- | --- | --- | --- | --- | --- | --- | --- | --- | --- | --- | --- | --- | --- | --- | --- | --- |
| CC(=O)[O][Hg][c]1nc2c(c(=O)n(C)c(=O)n2C)n1C | 106 | 107 | 102 | 110 | 104% | 101% | 107 | 95.6% | 77.8% | 93.7 | 96.3 | 90.1 | 104 | 112 | 95.2 | 117 | 114% | 92.4% | 99.9 | 96.6 |
| C=CC(=O)NC(O)C(Cl)(Cl)Cl (stereo not given) | 105 | 106 | 115 | 104 | 102% | 98.2% | 97.1 | 106% | 100% | 102 | 101 | 103 | 109 | 99.6 | 108 | 107 | 106% | 105% | 101 | 106 |
| CC(=O)Nc1ccc(C=C2C(=O)NC(=O)NC2=O)cc1 | 101 | 124 | 104 | 111 | 105% | 106% | 103 | 109% | 84.2% | 93.3 | 99.1 | 106 | 103 | 109 | 101 | 107 | 108% | 101% | 101 | 112 |
| COc1ccc(-c2ccc(OC)c(OC)c2OC)cc1 | 46.1 | 13.8 | 43.8 | 51.5 | 3.98% (active) | 3.01% (active) | 27.1 | -4.61% (active) | -11% (active) | 18.3 | 34.4 | 49.6 | 42.3 | 55.8 | 21.7 | 58 | -20% (active) | -24% (active) | 15.3 | 29.2 |
| COC(=O)C(=[N+]=[N-])C(=O)OC | 98.1 | 112 | 113 | 106 | 103% | 103% | 105 | 101% | 80.6% | 92.3 | 95.3 | 105 | 98 | 94 | 101 | 107 | 108% | 100% | 94.2 | 110 |
| COC(=O)C1CC2c3ccccc3C1c1ccccc12 (stereo not given) | 111 | 119 | 122 | 107 | 101% | 107% | 91.2 | 106% | 94.5% | 66.4 | 103 | 109 | 97.7 | 97.9 | 101 | 104 | 105% | 107% | 106 | 113 |
| O=C(O)C1[O][Sb][O]C1C(=O)O (stereo not given) | 110 | 91.4 | 128 | 93 | 98.2% | 94.5% | 88.5 | 104% | 94.8% | 102 | 110 | 94 | 104 | 106 | 101 | 120 | 103% | 105% | 103 | 99.5 |
| O=C(NCc1ccc([N+](=O)[O-])cc1)Nc1ccc(S(=O)(=O)F)cc1 | 81.3 | 102 | 80.4 | 89.9 | 88.3% | 93.5% | 87.1 | 91.9% | 86.2% | 74.6 | 65.1 | 96 | 85.8 | 90.1 | 80 | 83.9 | 78.3% | 92.8% | 82.2 | 84.2 |
